Records with an inconclusive call do not appear. Calls of active or inactive are those of the source. Unless noted, the call rests on the fitted dose curve; in most records, active means well fitted curve in the direction sought with a large enough effect; inconclusive means small, poorly fitted or top-dose-only effect, or another doubt; inactive means no such curve, though single readings can be large; an effect the other way counts as inactive or inconclusive.

This is an account of results in PubChem BioAssay (NCATS).

Assay [1] is described as follows: Cytometric Cell-Based qHTS for Inhibitors of the mTORC1 Signaling Pathway in MEF (Tsc2-/-, p53-/-) Cells (AID 2660).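 Further: Tsc2 and p53 null MEFs carrying empty vector with compound for 24 h; percent of cells above a phospho-rpS6 to PI ratio cutoff in each well; series mostly up to about 38 µM.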 The method in brief: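 Percent of cells positive for normalized phospho-S6 staining is reported, with the cutoff set from rapamycin (7.5 nM) versus DMSO wells. Tsc2-/-, p53-/- MEFs received compound for 24 hrs.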
Assay [2] in a line: High Content Imaging Cell-Based qHTS for Inhibitors of the mTORC1 Signaling Pathway in MEF (Tsc2-/-, p53-/-) Cells (AID 2666).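 Further: percent of cells scored positive for phospho-rpS6 Ser235/236 immunostaining by imaging.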 Summed up:
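Cells were plated, dosed with compound after 24 hrs, and incubated another 24 hrs at 37 degree Celsius. Fixed cells were immunostained for phospho-rpS6 Ser235/236 and counterstained, and the normalized signal was scored as % active cells against rapamycin and DMSO controls.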

The nature of assay [3]: High Content Imaging Cell-Based qHTS for Inhibitors of the mTORC1 Signaling Pathway in MEF Cells (AID 2667).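 Further: Tsc2-/- p53-/- MEFs stably re-expressing wild-type Tsc2 exposed 24 h; series mostly up to about 38 µM.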 Summed up:
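Immunofluorescence for rpS6 phosphorylation in MEFs of Tsc2-/-, p53-/- background rescued with WT Tsc2. Compound exposure lasted 24 hrs. Inhibition was scored against rapamycin-treated control wells.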
For orientation: In qHTS, concentration-response curves come from the screen itself.

The nature of assay [4]: Cytometry Cell-Based qHTS for Inhibitors of the mTORC1 Signaling Pathway in MEF cells (AID 2668). Further: potency means the concentration at half of the fitted maximal effect. Summed up: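 Read-out: phospho-rpS6 Ser235/236 immunofluorescence normalized to propidium iodide intensity, scored as % active cells against a rapamycin (7.5 nM) threshold. Cells: Tsc2-/-, p53-/- MEFs stably expressing WT Tsc2, compound-treated 24 hrs at 37 degree Celsius.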

In assay [5] the target is Ubiquitin carboxyl-terminal hydrolase 2 (Homo sapiens) (UniProt O75604). In words: qHTS Validation Assay for Inhibitors of Ubiquitin-specific Protease USP2a Using CHOP2 as the Reporter (AID 463106). Summed up: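 10nM USP2 core + cpd, 30min RT; add 25nM Ub-CHOP2/25nM substrate; 60min RT; FI 485/531nm. Buffer Tris pH 8.0, CaCl2, BME, CHAPS. Norm. to NEM = 100% inhibition; time-zero read flags fluorescent artifacts.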

Assay [6] deals with DNA polymerase III PolC-type (Bacillus subtilis (strain 168)) (UniProt P13267). In words: qHTS Validation Assay for the Inhibitors of DNA Replication in Gram-Positive Bacteria (AID 485295).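 Further: reconstituted holoenzyme with PolC plus beta clamp SSB and primase; PicoGreen fluorescence of double-stranded DNA made on primed circular M13 template; series mostly up to about 57 µM.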 Summed up:
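PicoGreen fluorescence (ex 480–485/em 535–540 nm) reports dsDNA synthesized on ssM13Gori template with dNTPs/NTPs. Enzyme: holoenzyme rebuilt from purified PolC, beta subunit, SSB and primase. Compound preincubated before substrate addition; RT throughout.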

The target of assay [7] is Tumor susceptibility gene 101 protein (Homo sapiens) (UniProt Q99816). In words: qHTS Validation Assay for Iinhibitors of HIV-1 Budding by Blocking the Interaction of PTAP/TSG101 (AID 485342; calls by dose curve). Summed up:
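FP read-out: FITC-PTAP peptide, 50 nM final, binding Tsg101 binding domain, 10 uM final; 20 min r.t.; 10 mM HEPES pH 7.5, 0.15 M NaCl, 0.01% Tween 20, 3 mM EDTA, 0.1 mM TCEP.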

In assay [8] the target is Beta-2 adrenergic receptor (Homo sapiens) (UniProt P07550). The experiment in a line: qHTS validation assay of beta-arrestin-biased ligands of beta2-adrenergic receptor (AID 485366). Summed up: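 Luminescence from a tTA-responsive luciferase, induced when recombinant beta-arrestin is recruited to recombinant beta2-AR, served as the agonism signal. Cells were exposed to compound for 18 hr at 37 degrees C; titrations spanned up to 46 microM.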

Assay [9] concerns the target ATP-dependent 6-phosphofructokinase (Trypanosoma brucei brucei) (UniProt O15648). The experiment in a line: qHTS Validation Assay to Find Inhibitors of T. brucei phosphofructokinase (AID 485368). The note with it: outcome: dose series up to 57.5 µM. Summed up: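 Activity was normalized between 1x (1.25 nM) PFK wells as no inhibition and enzyme-free wells as full inhibition, from luminescence after ADP-Glo detection of ADP made from 0.5 mM F6P and 0.1 mM ATP over 45 min.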

Assay [10] addresses Thioredoxin reductase 1, cytoplasmic (Rattus norvegicus) (UniProt O89049). In words: qHTS Assay for Substrates of Mammalian Selenoprotein Thioredoxin Reductase 1 (TrxR1) (AID 488772).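 Further: NADPH fluorescence in the first read after selenite addition and not the 8 min delta; series mostly up to about 57 µM; a drop in NADPH fluorescence below the no-compound background marks a TrxR1 substrate.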 Summed up: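 Quantitative HTS in Tris-HCl buffer at pH 7.5 with EDTA and Tween-20, using rat TrxR1, 400 uM NADPH and 400 uM selenite (final). A fall in initial NADPH fluorescence relative to background marked substrate behaviour.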

For assay [11] the target is unchanged. In words: qHTS Assay for Inhibitors of Mammalian Selenoprotein Thioredoxin Reductase 1 (TrxR1) (AID 488773).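 Further: drop in NADPH fluorescence over an 8 min run after selenite addition; series mostly up to about 57 µM; nearly all actives have a fitted effect of over 40% in size.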 The note with it: Potency: inhibition. The method in brief:
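Steps: enzyme (90 nM) plus NADPH (400 uM final), 5 min at ~22 deg C; compound added, 15 min; selenite (400 uM final) added; fluorescence followed for 8 min. Concentration-response curves derived from the normalized delta values.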

Assay [12] addresses M-phase phosphoprotein 8 (Homo sapiens) (UniProt Q99549). In words: qHTS Validation Assay for Inhibitors for MPP8 Chromodomain Interactions with Methylated Histone Tails (AID 488949).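 Further: AlphaScreen signal from MPP8 chromodomain bound to biotinylated H3K9me3 peptide; top concentration of the series differs between compounds; nearly all actives have a fitted effect of over 55% in size.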 Summed up: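 AlphaScreen read-out: streptavidin donor and nickel chelate acceptor beads (final 10 ug/mL), 30 min in the dark at RT. Complex of 50 nM MPP8 and 50 nM b-H3(1-18)K9me3 peptide had been exposed to compounds for 30 min beforehand.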

Assay [13] concerns the target Ferritin light chain (Equus caballus) (UniProt P02791). In words: qHTS Validation Assay for Identification of Novel General Anesthetics (AID 2323). Further: series mostly up to about 77 µM. Summed up: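 10 uM horse-spleen apoferritin + 1-AMA (50% saturated, PBS); cpd pin-transferred, 10 min RT. Ex 380/Em 535 nm endpoint. Activity normalized between free 1-AMA and 1-AMA/apoferritin; 4-parameter Hill fit of concentration-response.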

The target in assay [14] is ATP-dependent DNA helicase Q1 (Homo sapiens) (UniProt P46063). In words: qHTS Validation Assay for Inhibitors of RecQ-Like Dna Helicase 1 (RECQ1) (AID 2353). The method in brief: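 50 nM RECQ1T1 preincubated 15 min with compound in Tris pH 8.0 buffer with MgCl2, DTT, Tween-20 and 2.5 ug/ml poly(dI-dC); started with 200 nM TAMRA/BHQ-2 forked duplex and 2 mM ATP. Unwinding read as fluorescence (525/598 nm), two reads 2 h apart.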

Assay [15] in a line: Validation screen for small molecules that induce DNA re-replication in MCF 10A normal breast cells (AID 463097). Further: nearly all actives have a fitted effect of over 60% in size. Summed up:
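250 MCF 10A cells/well; compound pin-transferred; 48 hr, 37 C, 5% CO2; Hoechst 40 min; imaged 405/500-530 nm. Hits = more high-intensity nuclei.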

Assay [16] can be described thus: Quantitative high throughput screen for delayed death inhibitors of the malarial parasite plastid, 96 hour incubation (AID 488745). Further: series mostly up to about 29 µM; nearly all actives have a fitted effect of over 70% in size. Summed up:
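P. falciparum carrying an integrated firefly luciferase reporter, grown in erythrocytes (2% hematocrit, 0.1% parasitemia final) in RPMI 1640/0.5% Albumax, was exposed to compound for 96 h (two generations) at 37 C, 5% CO2. Luminescence decrease indicated growth inhibition.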

Assay [17] has as its target Chromobox protein homolog 1 (Homo sapiens) (UniProt P83916). In words: qHTS Validation Assay for Inhibitors of HP1-beta Chromodomain Interactions with Methylated Histone Tails (AID 488953). Further: nearly all actives have a fitted effect of over 50% in size. Further: potency means the concentration at half of the fitted maximal effect. The method in brief:
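HP1-beta (50 nM) was preincubated 30 min at room temperature with biotinylated H3(1-18)K9me3 peptide (50 nM) in PBS pH 7.4, 0.01% Tween-20, then with compounds 30 min. AlphaScreen signal was read after streptavidin donor/nickel chelate acceptor beads (10 ug/mL final).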

The target in assay [18] is RecQ-like DNA helicase BLM (Homo sapiens) (UniProt P54132). In words: qHTS Validation Assay for Inhibitors of Bloom's syndrome helicase (BLM) (AID 2364). Summed up: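 Forked 20-bp duplex substrate (200 nM, TAMRA/BHQ-2) plus 2 mM ATP added after 15 min compound preincubation with 50 nM enzyme, pH 8.0, poly(dI-dC) 2.5 ug/ml. Strand separation followed by fluorescence (525/598 nm) over 2 h, normalized to enzyme-free and DMSO controls.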

The target of assay [19] is Flap endonuclease 1 (Homo sapiens) (UniProt P39748). In words: qHTS Validation Assay for the Inhibitors of Human Flap endonuclease 1 (FEN1) (AID 488816). Summed up: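 Readings taken at 0 and 15 min after starting the reaction with 50 nM (final) substrate supplied the signal. Compounds had first sat with 10 nM FEN1 reagent for 15 min at room temperature. Values come from Hill-equation concentration-response fits.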
Sequence of Flap endonuclease 1 (Homo sapiens) (P39748 whole entry, looked up): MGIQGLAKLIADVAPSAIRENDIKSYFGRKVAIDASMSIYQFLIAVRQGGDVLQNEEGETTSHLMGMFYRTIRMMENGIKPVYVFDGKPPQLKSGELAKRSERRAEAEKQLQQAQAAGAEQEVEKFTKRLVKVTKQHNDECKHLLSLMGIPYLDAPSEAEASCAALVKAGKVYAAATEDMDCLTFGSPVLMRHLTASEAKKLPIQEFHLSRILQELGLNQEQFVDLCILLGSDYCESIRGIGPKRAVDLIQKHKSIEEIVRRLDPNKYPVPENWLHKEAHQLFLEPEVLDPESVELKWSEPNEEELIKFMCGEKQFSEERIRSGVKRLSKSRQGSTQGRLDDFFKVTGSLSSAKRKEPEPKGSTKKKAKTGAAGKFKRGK

Sequence of Ubiquitin carboxyl-terminal hydrolase 2 (Homo sapiens) (O75604 whole entry, looked up): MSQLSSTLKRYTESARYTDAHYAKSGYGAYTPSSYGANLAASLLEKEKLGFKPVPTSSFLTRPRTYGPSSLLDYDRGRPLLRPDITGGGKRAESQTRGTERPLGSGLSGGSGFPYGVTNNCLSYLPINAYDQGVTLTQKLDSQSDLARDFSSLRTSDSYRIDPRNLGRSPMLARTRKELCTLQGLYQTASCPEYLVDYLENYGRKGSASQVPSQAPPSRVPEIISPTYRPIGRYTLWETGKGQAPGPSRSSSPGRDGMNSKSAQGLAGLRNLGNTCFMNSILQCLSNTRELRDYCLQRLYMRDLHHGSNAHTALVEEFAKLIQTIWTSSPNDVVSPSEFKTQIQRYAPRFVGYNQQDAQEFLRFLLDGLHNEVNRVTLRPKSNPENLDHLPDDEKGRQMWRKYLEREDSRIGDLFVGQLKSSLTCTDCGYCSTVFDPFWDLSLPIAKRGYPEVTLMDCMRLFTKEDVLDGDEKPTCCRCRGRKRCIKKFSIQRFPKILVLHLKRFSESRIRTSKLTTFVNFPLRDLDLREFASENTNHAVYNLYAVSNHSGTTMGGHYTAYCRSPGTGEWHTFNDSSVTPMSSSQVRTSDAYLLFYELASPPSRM
Sequence of ATP-dependent DNA helicase Q1 (Homo sapiens) (P46063 whole entry, looked up): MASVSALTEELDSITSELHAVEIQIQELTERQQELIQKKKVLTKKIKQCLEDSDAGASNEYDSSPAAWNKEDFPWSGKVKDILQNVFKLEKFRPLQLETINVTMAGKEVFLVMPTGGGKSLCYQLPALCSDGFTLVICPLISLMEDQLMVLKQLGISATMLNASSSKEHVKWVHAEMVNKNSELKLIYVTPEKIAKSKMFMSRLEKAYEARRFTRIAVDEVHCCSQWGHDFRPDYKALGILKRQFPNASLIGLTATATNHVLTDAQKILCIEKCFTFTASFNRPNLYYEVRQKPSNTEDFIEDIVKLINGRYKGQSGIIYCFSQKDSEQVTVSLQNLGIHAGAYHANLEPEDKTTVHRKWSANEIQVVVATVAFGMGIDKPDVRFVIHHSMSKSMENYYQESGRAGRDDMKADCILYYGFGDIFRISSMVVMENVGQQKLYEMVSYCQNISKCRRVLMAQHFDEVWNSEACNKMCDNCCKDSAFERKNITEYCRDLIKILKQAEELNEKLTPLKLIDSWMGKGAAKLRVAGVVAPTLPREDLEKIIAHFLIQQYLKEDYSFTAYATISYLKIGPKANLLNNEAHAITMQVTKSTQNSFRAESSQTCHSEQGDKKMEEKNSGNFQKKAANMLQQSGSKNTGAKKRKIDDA
Sequence of Chromobox protein homolog 1 (Homo sapiens) (P83916 whole entry, looked up): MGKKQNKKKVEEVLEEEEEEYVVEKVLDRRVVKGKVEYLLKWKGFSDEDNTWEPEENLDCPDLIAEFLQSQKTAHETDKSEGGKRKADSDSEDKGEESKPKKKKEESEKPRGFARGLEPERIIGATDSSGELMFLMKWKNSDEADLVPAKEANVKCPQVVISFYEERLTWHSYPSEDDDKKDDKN
Sequence of ATP-dependent 6-phosphofructokinase (Trypanosoma brucei brucei) (O15648 whole entry, looked up): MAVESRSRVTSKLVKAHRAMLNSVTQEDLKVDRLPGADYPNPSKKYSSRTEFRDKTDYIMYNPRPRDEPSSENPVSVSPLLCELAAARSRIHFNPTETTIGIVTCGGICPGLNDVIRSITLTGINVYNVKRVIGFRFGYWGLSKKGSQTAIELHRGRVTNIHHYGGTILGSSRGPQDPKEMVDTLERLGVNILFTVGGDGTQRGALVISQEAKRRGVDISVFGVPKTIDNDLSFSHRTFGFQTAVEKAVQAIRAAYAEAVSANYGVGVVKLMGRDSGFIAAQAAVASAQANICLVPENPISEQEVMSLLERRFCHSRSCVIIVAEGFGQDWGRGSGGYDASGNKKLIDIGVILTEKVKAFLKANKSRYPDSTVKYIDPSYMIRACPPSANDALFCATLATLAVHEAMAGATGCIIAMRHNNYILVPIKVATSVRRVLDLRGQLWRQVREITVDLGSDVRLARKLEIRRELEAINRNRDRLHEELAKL
Sequence of M-phase phosphoprotein 8 (Homo sapiens) (Q99549 whole entry, looked up): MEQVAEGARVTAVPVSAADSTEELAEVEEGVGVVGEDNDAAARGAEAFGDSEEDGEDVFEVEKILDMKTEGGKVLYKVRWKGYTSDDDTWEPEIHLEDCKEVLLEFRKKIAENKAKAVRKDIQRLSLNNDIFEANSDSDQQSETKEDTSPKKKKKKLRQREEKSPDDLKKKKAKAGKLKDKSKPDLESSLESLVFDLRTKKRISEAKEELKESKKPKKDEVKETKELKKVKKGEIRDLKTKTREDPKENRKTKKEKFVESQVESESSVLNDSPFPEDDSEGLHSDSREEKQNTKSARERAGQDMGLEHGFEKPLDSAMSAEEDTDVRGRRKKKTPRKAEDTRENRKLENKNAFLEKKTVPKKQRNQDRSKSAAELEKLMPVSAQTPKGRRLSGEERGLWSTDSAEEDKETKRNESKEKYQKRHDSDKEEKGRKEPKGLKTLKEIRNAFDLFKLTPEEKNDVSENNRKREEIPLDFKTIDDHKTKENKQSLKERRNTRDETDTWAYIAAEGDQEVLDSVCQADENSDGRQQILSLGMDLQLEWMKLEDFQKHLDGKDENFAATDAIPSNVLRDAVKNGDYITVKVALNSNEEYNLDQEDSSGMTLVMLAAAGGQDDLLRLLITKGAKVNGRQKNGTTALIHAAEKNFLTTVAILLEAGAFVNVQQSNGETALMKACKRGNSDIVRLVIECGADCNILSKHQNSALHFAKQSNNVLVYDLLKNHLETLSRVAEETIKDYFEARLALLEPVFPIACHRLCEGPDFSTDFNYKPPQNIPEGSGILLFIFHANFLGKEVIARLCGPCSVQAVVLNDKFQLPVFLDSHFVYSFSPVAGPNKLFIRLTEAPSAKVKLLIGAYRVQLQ
Sequence of Ferritin light chain (Equus caballus) (P02791 2-175 limits assumed): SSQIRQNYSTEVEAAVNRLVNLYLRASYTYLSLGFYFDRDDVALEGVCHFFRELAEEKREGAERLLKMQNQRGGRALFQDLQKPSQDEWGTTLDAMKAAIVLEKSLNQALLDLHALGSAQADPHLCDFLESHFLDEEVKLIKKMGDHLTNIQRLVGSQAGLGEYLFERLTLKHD
Sequence of Tumor susceptibility gene 101 protein (Homo sapiens) (Q99816 whole entry, looked up, the tested form may be a part): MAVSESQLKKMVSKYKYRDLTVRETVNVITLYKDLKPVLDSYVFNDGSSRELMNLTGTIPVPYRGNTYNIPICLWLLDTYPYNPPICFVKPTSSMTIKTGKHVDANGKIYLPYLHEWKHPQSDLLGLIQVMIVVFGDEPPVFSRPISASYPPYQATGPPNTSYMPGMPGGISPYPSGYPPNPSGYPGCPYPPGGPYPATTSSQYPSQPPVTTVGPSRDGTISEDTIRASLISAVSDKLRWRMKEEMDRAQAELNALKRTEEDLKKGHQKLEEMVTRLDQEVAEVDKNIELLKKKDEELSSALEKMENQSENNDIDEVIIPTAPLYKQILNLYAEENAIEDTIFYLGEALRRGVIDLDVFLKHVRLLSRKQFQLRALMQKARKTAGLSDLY
Sequence of Beta-2 adrenergic receptor (Homo sapiens) (P07550 whole entry, looked up): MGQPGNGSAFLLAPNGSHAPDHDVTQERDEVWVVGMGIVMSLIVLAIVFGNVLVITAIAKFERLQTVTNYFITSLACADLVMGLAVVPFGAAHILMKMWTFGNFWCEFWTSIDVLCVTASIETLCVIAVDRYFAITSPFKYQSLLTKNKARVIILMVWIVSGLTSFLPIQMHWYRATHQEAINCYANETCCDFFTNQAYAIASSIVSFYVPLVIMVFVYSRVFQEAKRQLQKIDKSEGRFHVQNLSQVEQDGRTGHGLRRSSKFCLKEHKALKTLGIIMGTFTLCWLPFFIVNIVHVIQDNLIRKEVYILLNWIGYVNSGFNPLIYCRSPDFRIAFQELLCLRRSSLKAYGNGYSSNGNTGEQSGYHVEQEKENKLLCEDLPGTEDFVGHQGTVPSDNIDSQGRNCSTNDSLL
Sequence of Thioredoxin reductase 1, cytoplasmic (Rattus norvegicus) (O89049 whole entry, looked up): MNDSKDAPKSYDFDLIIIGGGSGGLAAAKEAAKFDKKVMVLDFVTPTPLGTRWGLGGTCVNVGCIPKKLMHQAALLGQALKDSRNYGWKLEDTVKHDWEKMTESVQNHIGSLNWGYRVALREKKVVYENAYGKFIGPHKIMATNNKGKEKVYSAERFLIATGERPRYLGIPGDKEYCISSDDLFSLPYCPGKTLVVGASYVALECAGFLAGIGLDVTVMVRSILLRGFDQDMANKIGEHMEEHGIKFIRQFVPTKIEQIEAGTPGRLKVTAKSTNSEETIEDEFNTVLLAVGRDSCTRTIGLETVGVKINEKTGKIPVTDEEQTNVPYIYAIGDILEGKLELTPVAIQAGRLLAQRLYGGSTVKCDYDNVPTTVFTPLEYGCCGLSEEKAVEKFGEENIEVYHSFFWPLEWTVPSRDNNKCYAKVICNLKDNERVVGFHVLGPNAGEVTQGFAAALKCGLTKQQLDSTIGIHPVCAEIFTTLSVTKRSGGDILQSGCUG

Turning to `O=C(NCCN1CCOCC1)c1ccc(Cl)cc1`, the call in [1], in assay [3], in assay [5], in [6], in [7] and in assay [8] was inactive. In addition, the compound was called inactive in assay [9]. The Potency entry in [2], in assay [4], in [10], in [11] and in [12] was “inactive” throughout.

As to `CCN(CC)C(=O)c1ccc(O)c(OC)c1`, the outcome in [13], in [14], in assay [1], in assay [3], in assay [5] and in assay [6] was inactive. Further, the outcome in assay [7], in assay [8] and in assay [9] was inactive. Moreover, the Potency entry in assay [2], in assay [4], in assay [15], in assay [16], in assay [10] and in [11] was “inactive” in each case. Also, the Potency result in assay [12] and in assay [17] was “inactive” throughout.

Take `Cc1cccc(C)c1OCC(C)N` (stereo unspecified): the outcome in assay [14], in assay [1], in [3], in assay [5], in assay [6] and in [7] was inactive. The compound was classed as inactive in assay [8] and in assay [19]. The Potency result in [18], in assay [2], in assay [4], in assay [15], in assay [16] and in assay [10] was “inactive” each time. Further, the Potency entry in assay [11], in [12] and in assay [17] was “inactive” in each case.

With `COc1cccc(-c2cc(=O)c3ccccc3o2)c1N`, the call in assay [13], in assay [14], in assay [1], in assay [3], in [5] and in assay [6] was inactive. Further, the call in assay [7], in assay [8] and in assay [19] was inactive. In addition, the Potency result in [2], in assay [4], in assay [10], in assay [11], in [12] and in assay [17] was “inactive” throughout.

As for `CC1=C(/C=C/C(C)=C/C=C/C(C)=C/C(=O)Nc2ccc(O)cc2)C(C)(C)CCC1`, the compound was classed as inactive in assay [14], in assay [5], in assay [6], in assay [7], in assay [8] and in assay [9]. In addition, in assay [19], the compound was classed as inactive. The Potency in assay [4] is 18.5 µM (active); in assay [17], 39.8 µM (active). In addition, the Potency result in assay [12] is “inactive”.

Consider `CC(C)NCC(O)COc1cccc2[nH]ccc12` (stereo unspecified), for which the outcome in [13], in [14], in [1], in assay [3], in assay [5] and in assay [6] was inactive. Besides, the outcome in assay [7] and in assay [8] was inactive. The Potency result in assay [2], in assay [4], in assay [15], in assay [16], in assay [10] and in assay [11] was “inactive” throughout.

As for `Clc1ccc(C(c2ccc(Cl)cc2)n2cc[n+](CC(OCc3ccc(Cl)cc3Cl)c3ccc(Cl)cc3Cl)c2)cc1` (stereo unspecified), the Potency result in [2], in [10] and in assay [11] was “inactive” in each case. The outcome in assay [6], in assay [7] and in assay [8] was inactive.

Consider `CCN(CC)CCOC(=O)c1ccc(N)cc1`, for which the compound was called inactive in assay [13], in [14], in assay [1], in assay [3], in assay [5] and in assay [6]. Moreover, the compound was called inactive in assay [7], in assay [8], in assay [9] and in assay [19]. Further, the Potency entry in assay [2], in assay [4], in assay [15], in assay [16], in [10] and in [11] was “inactive” in each case. The Potency entry in assay [12] and in [17] was “inactive” throughout.

Consider `CC(=O)N[C@@H](CS)C(=O)O`, for which the result in assay [13], in assay [1], in assay [3], in [5], in assay [6] and in assay [7] was inactive. The compound was classed as inactive in [8], in assay [9] and in assay [19]. Further, the Potency result in [2], in assay [4], in assay [15], in assay [16], in assay [10] and in assay [11] was “inactive” throughout. The Potency result in assay [12] and in assay [17] was “inactive” throughout.
